The text below walks through data of PubChem BioAssay.

Active and inactive are the calls of the source. The rule behind the calls is not given here.

Chain of Pantothenate synthetase (Mycobacterium tuberculosis (strain ATCC 25618 / H37Rv)) (P9WIL5 whole entry, looked up): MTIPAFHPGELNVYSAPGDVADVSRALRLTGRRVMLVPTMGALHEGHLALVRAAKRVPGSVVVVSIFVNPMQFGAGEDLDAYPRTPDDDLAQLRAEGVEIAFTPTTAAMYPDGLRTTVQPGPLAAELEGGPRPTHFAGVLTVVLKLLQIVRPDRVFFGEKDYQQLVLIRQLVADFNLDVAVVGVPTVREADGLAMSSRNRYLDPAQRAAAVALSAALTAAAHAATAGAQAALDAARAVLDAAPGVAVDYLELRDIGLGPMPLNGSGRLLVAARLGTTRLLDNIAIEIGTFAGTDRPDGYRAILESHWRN

This assay addresses Pantothenate synthetase (Mycobacterium tuberculosis (strain ATCC 25618 / H37Rv)) (UniProt P9WIL5). Nature of the assay: Recombinant Mtb pantothenate synthetase (PanC) inhibitors, coupled enzyme, confirmatory (AID 375).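 Note: 0% = full reaction with vehicle and 100% = no enzyme background.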 The conditions noted are these: coupled enzyme assay; at 10 µM, stronger effect = higher value.
Usually inhibition stands for the share of the control response that was lost under treatment. Turning to `O=C(Nc1ccc(N2CCOCC2)c(F)c1)c1ccncc1`, the inhibition is 0% (inactive).

With `O=c1[nH]c(=O)n([C@H]2C[C@H](O)[C@@H](CO)O2)cc1F`, the inhibition was 0% (inactive).

Regarding `CCc1nc(C)ccc1OCC(=O)O`, the inhibition was 3% (inactive).

For `O=C(c1ccccc1)N1CCN(Cc2ccccc2Br)CC1`, the inhibition is 3% (inactive).

On to `Cc1cc(C)nc(N2CCC(C(=O)NC3CCCCCC3)CC2)n1`, for which the inhibition is 1% (inactive).

In the case of `O=C(OC1CCOC1=O)c1ccc(S(=O)(=O)N2CCCCCC2)cc1` (stereo not drawn), the inhibition was 0% (inactive).

In the case of `O=C(COc1ccc(Cl)cc1)Nc1nc(-c2cccs2)cs1`, the inhibition was 1% (inactive).

On to `CC1=C(C(N)=O)C(c2cccnc2)n2nc(SCc3ccccc3Cl)nc2N1` (stereo not drawn), for which the inhibition is 0% (inactive).

With `CCOC(=O)c1c(NC(=O)OC)sc2c1CCC2`, the inhibition is 0% (inactive).

On to `COc1ccc(C2=NOC(C(=O)Nc3cc(Br)ccc3O)C2)cc1OC` (stereo not drawn), for which the inhibition was 3% (inactive).

Consider `CN(Cc1ccccc1)Cc1c[nH]c2ccccc12`, for which the inhibition was 0% (inactive).

On to `Cc1c(C(=O)Nc2nnc(C(F)(F)F)s2)oc2ccccc12`, for which the inhibition was 5% (inactive).

Consider `O=S(c1ccsc1)c1ccsc1`, for which the inhibition was 0% (inactive).

For the molecule `CC(C)=CCCC(C)N(C=O)C(C)CCC=C(C)C` (stereo not drawn), the inhibition is 3% (inactive).

As for `CCOC(=O)C(NC(C)=O)(Nc1ccc(S(=O)(=O)Nc2nccs2)cc1)C(F)(F)F` (stereo not drawn), the inhibition is 3% (inactive).

With `COCCOC(=O)/C=C1/NC(=O)CS1`, the inhibition was 0% (inactive).

For the molecule `CS(=O)(=O)Nc1ccc(C(=O)NCc2ccco2)cc1`, the inhibition is 0% (inactive).

Regarding `CCCCN(C)CCCNC(=O)CC1Oc2ccccc2NC1=O` (stereo not drawn), the inhibition was 6% (inactive).

In the case of `S=c1[nH]c2ccc(Cl)cc2[nH]1`, the inhibition is 9% (inactive).

As for `COc1cccc(C2CC(c3ccc(C)cc3)n3nc(N)nc3N2)c1` (stereo not drawn), the inhibition is 15% (inactive).

As to `CCCCn1c2c(c3ccccc31)CCc1nonc1-2`, the inhibition is 1% (inactive).

Take `CCOC(=O)c1cc2ccc(OC)c(OC)c2c(=O)s1`: the inhibition was 0% (inactive).

With `O=C(C1CC1)N1CCc2cc(Br)cc(S(=O)(=O)N3CCOCC3)c21`, the inhibition is 3% (inactive).
